# Source: PubChem BioAssay
# Active and inactive are the calls of the source.
# How the values were obtained:
# [1] = small molecules captured by biotinylated probe aFSTL3 – biochemical, small-molecule microarray, fluorescence 635/667, stem cell growth factor project, primary screen (AID 1064); details: higher = more signal;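 also: measures binding of the biotinylated anti-FSTL3 antibody to printed compounds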
# [2] = binders from COS7 lysate, DM2A8 probe, primary screen, torsin A project, cell lysate, small-molecule microarray, fluorescence 635/667 (AID 1065); details: higher = more signal, COS7 lysate expressing mutant human TOR1A
# [3] = small molecules captured by biotinylated probe aFGF2 – biochemical, small-molecule microarray, fluorescence 635/667, stem cell growth factor project, primary screen (AID 1067); details: higher = more signal;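 also: measures binding of biotinylated aFGF2 protein to printed compounds on slides; z-score merges feature fluorescence and signal-to-noise across triplicate slides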
# [4] = small molecules captured by biotinylated probe aFGF10 – biochemical, small-molecule microarray, fluorescence 635/667, stem cell growth factor project, primary screen (AID 1071); details: higher = more signal;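 also: score merges 667 nm spot intensity and signal to noise from triplicate slides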
# [5] = molecular target: Neurogenic locus notch homolog protein 2 (Homo sapiens) (UniProt Q04721); assay: small molecules binding Notch2 protein – biochemical, small-molecule microarray, 635 nm fluorescence, stem cell growth factors, primary screen (AID 1073); details: higher = more signal
# Neurogenic locus notch homolog protein 2 (Homo sapiens), sequence (Q04721 whole entry, looked up, canonical isoform): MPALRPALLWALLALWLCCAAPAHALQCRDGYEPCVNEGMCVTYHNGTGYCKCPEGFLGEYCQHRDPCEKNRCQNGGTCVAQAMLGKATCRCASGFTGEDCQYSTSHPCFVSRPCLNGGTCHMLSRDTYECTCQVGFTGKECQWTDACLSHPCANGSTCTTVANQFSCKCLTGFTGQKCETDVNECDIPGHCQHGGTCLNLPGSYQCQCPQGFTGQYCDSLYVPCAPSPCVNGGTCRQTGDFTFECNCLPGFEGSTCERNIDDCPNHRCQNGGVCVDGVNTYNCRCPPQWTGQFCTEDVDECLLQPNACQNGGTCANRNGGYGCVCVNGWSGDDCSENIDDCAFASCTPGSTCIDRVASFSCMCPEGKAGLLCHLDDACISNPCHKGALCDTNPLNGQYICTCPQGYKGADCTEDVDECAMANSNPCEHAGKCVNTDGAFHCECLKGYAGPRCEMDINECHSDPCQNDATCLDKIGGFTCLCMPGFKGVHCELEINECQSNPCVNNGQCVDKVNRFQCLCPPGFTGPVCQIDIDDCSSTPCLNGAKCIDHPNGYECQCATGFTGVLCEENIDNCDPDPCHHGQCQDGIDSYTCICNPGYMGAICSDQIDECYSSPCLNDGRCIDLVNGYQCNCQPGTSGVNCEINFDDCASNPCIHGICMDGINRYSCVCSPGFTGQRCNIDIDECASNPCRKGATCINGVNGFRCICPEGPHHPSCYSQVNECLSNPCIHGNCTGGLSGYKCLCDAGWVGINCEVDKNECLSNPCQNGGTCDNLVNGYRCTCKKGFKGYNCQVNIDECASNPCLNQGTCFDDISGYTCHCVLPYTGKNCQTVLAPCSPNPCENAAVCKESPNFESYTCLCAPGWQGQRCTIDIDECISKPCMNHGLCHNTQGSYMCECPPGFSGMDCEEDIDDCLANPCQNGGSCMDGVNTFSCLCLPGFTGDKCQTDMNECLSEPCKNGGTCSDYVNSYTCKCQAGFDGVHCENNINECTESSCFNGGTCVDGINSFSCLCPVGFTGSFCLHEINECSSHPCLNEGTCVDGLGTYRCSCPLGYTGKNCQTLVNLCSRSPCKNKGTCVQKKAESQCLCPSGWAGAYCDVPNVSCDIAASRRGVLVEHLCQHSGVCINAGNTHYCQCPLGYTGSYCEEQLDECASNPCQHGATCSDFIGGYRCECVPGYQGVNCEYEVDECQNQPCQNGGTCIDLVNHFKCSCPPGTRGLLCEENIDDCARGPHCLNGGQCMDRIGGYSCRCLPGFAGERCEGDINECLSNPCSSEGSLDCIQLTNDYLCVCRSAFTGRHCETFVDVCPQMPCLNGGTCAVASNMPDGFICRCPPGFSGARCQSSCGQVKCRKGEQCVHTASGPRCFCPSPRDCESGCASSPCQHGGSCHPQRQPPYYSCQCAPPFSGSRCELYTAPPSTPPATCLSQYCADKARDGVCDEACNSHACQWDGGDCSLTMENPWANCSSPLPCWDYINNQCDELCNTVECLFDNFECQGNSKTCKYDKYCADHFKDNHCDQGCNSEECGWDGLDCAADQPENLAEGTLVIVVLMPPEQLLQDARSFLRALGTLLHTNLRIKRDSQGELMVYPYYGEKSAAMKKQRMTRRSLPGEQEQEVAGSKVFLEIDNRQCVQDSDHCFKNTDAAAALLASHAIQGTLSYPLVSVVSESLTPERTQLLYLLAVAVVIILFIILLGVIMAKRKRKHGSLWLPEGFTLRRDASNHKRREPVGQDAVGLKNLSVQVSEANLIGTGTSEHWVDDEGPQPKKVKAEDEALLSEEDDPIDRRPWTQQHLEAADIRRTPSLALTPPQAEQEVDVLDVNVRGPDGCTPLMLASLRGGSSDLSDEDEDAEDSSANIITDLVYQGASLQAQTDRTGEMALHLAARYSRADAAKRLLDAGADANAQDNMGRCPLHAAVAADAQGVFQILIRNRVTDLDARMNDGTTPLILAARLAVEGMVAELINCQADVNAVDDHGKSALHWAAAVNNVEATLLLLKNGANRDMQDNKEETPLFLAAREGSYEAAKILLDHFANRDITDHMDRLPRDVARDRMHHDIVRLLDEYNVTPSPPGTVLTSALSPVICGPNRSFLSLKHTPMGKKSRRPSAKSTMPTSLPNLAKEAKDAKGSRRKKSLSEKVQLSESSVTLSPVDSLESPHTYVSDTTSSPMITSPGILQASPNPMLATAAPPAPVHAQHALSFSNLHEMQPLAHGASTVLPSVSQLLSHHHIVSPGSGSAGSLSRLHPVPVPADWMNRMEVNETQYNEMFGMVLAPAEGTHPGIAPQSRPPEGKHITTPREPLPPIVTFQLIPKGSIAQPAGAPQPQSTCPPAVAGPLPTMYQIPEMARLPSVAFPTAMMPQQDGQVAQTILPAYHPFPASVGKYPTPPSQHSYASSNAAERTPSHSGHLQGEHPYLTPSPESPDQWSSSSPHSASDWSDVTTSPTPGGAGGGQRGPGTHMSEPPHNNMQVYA
# [6] = molecular target: Pro-neuregulin-1, membrane-bound isoform (Homo sapiens) (UniProt Q02297); assay: small molecules binding neuregulin-1 protein – biochemical, small-molecule microarray, fluorescence 635/667, psychiatric disease protein project, primary screen (AID 1075); details: NRG1 binding, 635 nm fluorescence, higher = more signal;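 also: score combines 667 nm spot fluorescence with signal to noise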
# Pro-neuregulin-1, membrane-bound isoform (Homo sapiens), sequence (Q02297 whole entry, looked up, the tested form may be a part, canonical isoform): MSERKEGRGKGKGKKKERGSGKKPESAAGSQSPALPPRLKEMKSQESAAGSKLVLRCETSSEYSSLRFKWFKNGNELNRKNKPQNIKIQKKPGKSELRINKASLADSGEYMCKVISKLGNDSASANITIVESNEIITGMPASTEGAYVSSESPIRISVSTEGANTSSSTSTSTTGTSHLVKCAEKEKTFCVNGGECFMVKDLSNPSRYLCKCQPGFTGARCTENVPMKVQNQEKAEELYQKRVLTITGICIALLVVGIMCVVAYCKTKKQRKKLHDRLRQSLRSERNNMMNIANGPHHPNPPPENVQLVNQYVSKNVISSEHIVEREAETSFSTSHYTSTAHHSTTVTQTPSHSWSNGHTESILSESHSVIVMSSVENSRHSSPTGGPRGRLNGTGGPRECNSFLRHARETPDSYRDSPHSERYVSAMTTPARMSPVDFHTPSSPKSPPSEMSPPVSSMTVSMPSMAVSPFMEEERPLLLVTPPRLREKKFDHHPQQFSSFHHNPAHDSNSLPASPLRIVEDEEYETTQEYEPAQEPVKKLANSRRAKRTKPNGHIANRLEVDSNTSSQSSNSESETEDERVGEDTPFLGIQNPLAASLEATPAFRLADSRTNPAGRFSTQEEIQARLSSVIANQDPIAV
# [7] = tested on: Neuregulin-1 EGF-like domain; assay: small molecules binding NRG1 EGF domain – biochemical, small-molecule microarray, 635 nm fluorescence, primary screen (AID 1081); details: higher = more signal;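 also: binding of the protein to compounds printed on small-molecule microarray slides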
# [8] = FRG1 expression reporter modulators in myotubes – cell-based, C2C12 myotubes, firefly/Renilla luciferase, luminescence, FRG1 inhibition for FSHD, primary screen (AID 1084); details: FRG1 promoter luciferase, higher = more signal, called active from +8 up or from −8 down
# [9] = small molecules captured by biotinylated probe aFST – biochemical, small-molecule microarray, fluorescence 635/667, stem cell growth factor project, primary screen (AID 1086); details: higher = more signal;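 also: score merges 667 nm fluorescence with signal-to-noise of each printed compound spot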
# [10] = binders of probe aHhip on microarray, primary screen, stem cell growth factor project, biochemical, small-molecule microarray, fluorescence 635/667 (AID 1087); details: higher = more signal;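 also: score merges spot fluorescence at 667nm with spot signal to noise ratio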
# [11] = tested on: PRMT1 (protein arginine N-methyltransferase 1); assay: small molecules binding arginine methyltransferase PRMT1 – biochemical, small-molecule microarray, 635 nm fluorescence, primary screen (AID 1088); details: higher = more signal;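 also: binding of Prmt1 protein to compounds spotted on small-molecule microarray slides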
# [12] = growth effects on S. cerevisiae YJM789 – YJM789 clinical isolate, OD600, 24 h, basal, primary screen (AID 1089); details: higher = more signal, called active from +8 up or from −8 down;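 also: growth of clinical yeast isolate S. cerevisiae YJM 789 seeded 1000 cells per well; test concentration not given here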
# [13] = S. pombe growth modifiers, basal conditions – strain 972, OD600, 24 h, no modulator, primary screen (AID 1090);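 also: basal condition with compound alone and no growth modifier present; test concentration not given here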; details: S. pombe 972 growth, higher = more signal, called active from +8 up or from −8 down
# [14] = budding yeast growth modifiers under rapamycin – strain BY4716, OD600, 96 h, primary screen (AID 1091); also: test concentration not given here; details: S. cerevisiae BY4716 + rapamycin, higher = more signal, called active from +8 up or from −8 down
# [15] = molecular target: Torsin-1A-interacting protein 2 (Homo sapiens) (UniProt Q8NFQ8); assay: small molecules binding lysate-expressed LULL1 – cell lysate, human LULL1 lysate, 635/667 nm fluorescence, primary screen (AID 1092); details: small-molecule microarray, hLULL1 lysate binding, 635 nm fluorescence; higher = more signal;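 also: probe is lysate of COS7 cells overexpressing human LULL1; score merges per-feature 667 nm fluorescence with signal-to-noise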
# Torsin-1A-interacting protein 2 (Homo sapiens), sequence (Q8NFQ8 whole entry, looked up): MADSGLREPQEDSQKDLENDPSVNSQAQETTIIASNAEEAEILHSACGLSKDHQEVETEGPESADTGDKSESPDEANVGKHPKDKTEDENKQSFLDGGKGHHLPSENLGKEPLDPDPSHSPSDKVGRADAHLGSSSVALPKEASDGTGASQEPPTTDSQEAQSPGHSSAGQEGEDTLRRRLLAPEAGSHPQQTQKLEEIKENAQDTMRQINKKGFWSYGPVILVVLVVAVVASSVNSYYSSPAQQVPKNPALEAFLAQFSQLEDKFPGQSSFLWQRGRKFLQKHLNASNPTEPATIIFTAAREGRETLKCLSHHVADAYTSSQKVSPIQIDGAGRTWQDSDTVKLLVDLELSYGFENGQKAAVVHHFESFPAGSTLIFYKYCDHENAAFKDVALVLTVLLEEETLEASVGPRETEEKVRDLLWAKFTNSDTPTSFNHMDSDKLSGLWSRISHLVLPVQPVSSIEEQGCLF
# [16] = optical density change of DRC41 E. coli – strain DRC41, OD650, 24 h, E. coli filamentation project, primary screen (AID 1093);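 also: MC1000 strain lacking acrAB efflux and sulA so SOS filamentation is blocked; test concentration not given here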; details: E. coli DRC41 growth, higher = more signal, called active from +8 up or from −8 down
# [17] = probe aLefty2 binding to arrayed compounds – biochemical, biotinylated probe, 635/667 nm fluorescence, primary screen (AID 1094); details: small-molecule microarray, higher = more signal;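 also: score merges spot fluorescence near 667 nm with spot signal-to-noise ratio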
# [18] = tested on: Noggin (protein binding on small-molecule microarray); assay: small molecules binding Noggin protein – biochemical, 635/667 nm fluorescence, primary screen (AID 1095); details: 635 nm fluorescence, higher = more signal;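 also: score merges 667 nm feature fluorescence with signal to noise over triplicate slides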
# [19] = molecular target: Neurogenic locus notch homolog protein 3 (Homo sapiens) (UniProt Q9UM47); assay: small molecules binding NOTCH3 protein – biochemical, 635/667 nm fluorescence, primary screen (AID 1096); details: small-molecule microarray, 635 nm fluorescence, higher = more signal
# [20] = probe aEGFR binding to arrayed compounds – biochemical, biotinylated probe, 635/667 nm fluorescence, primary screen (AID 1097); details: small-molecule microarray, higher = more signal;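 also: probe is a biotinylated anti-EGFR antibody binding compounds printed on slides; score combines fluorescence near 667 nm and signal to noise of each spot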
SMILES,composite z-score [1],composite z-score [2],composite z-score [3],composite z-score [4],composite z-score [5],composite z-score [6],composite z-score [7],z-score [8],composite z-score [9],composite z-score [10],composite z-score [11],z-score [12],z-score [13],z-score [14],composite z-score [15],z-score [16],composite z-score [17],composite z-score [18],composite z-score [19],composite z-score [20]
CC(C)c1ccc(NN2C(C(O)c3cc(C(F)(F)F)cc(C(F)(F)F)c3)C=CC3C(=O)N(c4ccccc4)C(=O)C32)cc1 (stereo not given),0.43,-0.165,-0.0165,0.13,1.24,1.69,1.28,0.0782 (inactive),0.273,0.213,0.353,0.89 (inactive),0.183 (inactive),3.38 (inactive),3.22,-2.08 (inactive),-0.0831,-0.722,0.245,-0.152
CCC(CC)C(O)C1C=CC2C(=O)N(C)C(=O)C2N1Nc1ccccc1 (stereo not given),0.53,0.219,0.117,0.258,1.47,1.47,0.816,1.97 (inactive),0.876,-0.134,1.02,-0.0298 (inactive),-0.575 (inactive),0.0024 (inactive),3.07,0.103 (inactive),-0.0321,-0.0929,1.06,-0.0828
N#Cc1ccc(NN2C(C(O)c3c(F)cccc3Cl)C=CC3C(=O)N(c4ccccc4)C(=O)C32)cc1 (stereo not given),0.394,0.187,0.199,0.63,1.69,1.97,0.456,-1.14 (inactive),1.18,0.0053,1.19,0.432 (inactive),1.62 (inactive),2.48 (inactive),3.53,-0.62 (inactive),0.222,-0.109,1.06,-0.244
COCCOC(=O)N1C(=O)[C@@]2(c3cc(C#CC4=CCCCC4)ccc31)[C@H](C(=O)Nc1nc3ccccc3s1)[C@H]1C(=O)O[C@H](c3ccccc3)[C@H](c3ccccc3)N1[C@@H]2c1ccc(OCCO)cc1,-0.152,0.471,-0.0009,0.427,1.12,0.342,0.899,2.19 (inactive),0.146,-0.0994,1.58,2.47 (inactive),1.97 (inactive),2.07 (inactive),1.82,0.373 (inactive),-0.119,1.23,1.14,-0.0238
CN(C)C(=O)[C@@]1(Cc2ccccc2)N=C(c2ccc(OCCCO)cc2)O[C@H]1c1ccccc1N=[N+]=[N-],0.0567,-0.204,0.061,0.64,1.55,1.56,1.12,-1.66 (inactive),1.69,-0.353,1.53,-2.59 (inactive),-1.89 (inactive),4.73 (inactive),3.3,0.875 (inactive),0.306,0.835,1.11,0.0595
O=C1OCCC=C[C@H]2OC34C=CCN(CCN5CCOCC5)C(=O)[C@H]3N(CCCCCCO)C(=O)[C@@H]4C12 (stereo not given in full),-0.174,-0.352,-0.147,0.0933,-0.849,-0.0296,0.988,-0.263 (inactive),-0.235,-0.169,0.358,0.807 (inactive),-1 (inactive),0.201 (inactive),0.562,0.15 (inactive),-0.294,-0.627,-0.017,-0.251
COc1cc2c(cc1O)C(C1CC1)N(Cc1cc3c(cc1Br)OCO3)CC2 (stereo not given),0.423,0.97,-0.119,-0.974,-0.695,0.502,1.02,1.21 (inactive),-0.734,-0.394,-0.221,0.19 (inactive),-3.12 (inactive),-0.24 (inactive),1.61,-1.91 (inactive),-0.209,-0.774,-0.346,-0.363
Cc1ccc(S[C@]2(C(=O)NCCN3CCOCC3)CC(=O)N(Cc3ccccc3)[C@@H]2c2ccc(CO)cc2I)cc1,1.09,-0.883,-0.0564,-0.165,-1.51,0.742,1.49,-0.456 (inactive),-0.39,-0.0645,0.01,-0.605 (inactive),-3 (inactive),0.576 (inactive),2.07,-1.17 (inactive),0.0769,-1.57,-0.791,-0.378
O=C1C[C@]2(c3ccc([N+](=O)[O-])cc3)C(=O)N(CCN3CCOCC3)c3cc(CO)ccc3[C@H]2N1C1CCCCC1,0.526,-0.808,-0.162,-0.212,-0.309,1.37,-0.251,-1.88 (inactive),0.105,-0.121,1.47,-0.87 (inactive),0.0365 (inactive),-1.6 (inactive),1.1,0.668 (inactive),-0.0668,-0.283,-0.188,-0.112
